Reference: PubChem BioAssay AID1259421 (Broad Institute, 2018)
Where “and” joins values, the source holds several entries; their conditions need not be identical. Identical values can stand only once. Hit rate of the full screen: of about 6,400 compounds, about 610 (9.5%) were called active. No stated cut-off is given here; in the data, active means activity change below about -70%; inconclusive means no clear call, values can overlap the other calls; inactive means above that. The sample as a whole holds a higher share of actives than the screen did. Where a structure was tested more than once in an assay, its records may differ in their call.

experiment: T. gondii ME49Luc in HeLa cells, luciferase assay, 72 h, no IFN-y (AID 1259421); conditions: stronger effect = lower value, concentration not given here

Structure (SMILES) | activity change, negative = inhibition
CN1C(=O)C(O)N=C(c2ccccc2)c2cc(Cl)ccc21 (configuration not stated) | 18.5% (inactive)
O=C1CC2OCC=C3CN4CC[C@]56c7ccccc7N1C5[C@H]2[C@H]3CC46 (some centres not stated) | 15.9% (inactive) and 2.19% (inactive)
CN(C)CCc1ccc(O)cc1 | 15.3% (inactive) and 3.73% (inactive)
Oc1ccc2c3c1O[C@H]1c4oc5ccccc5c4C[C@@]4(O)C(C2)N(CC2CC2)CC[C@]314 | -2.8% (inactive)
Cc1ccc2c(c1)Cc1c(C(=O)NN3CCCCC3)nn(-c3ccc(Cl)cc3Cl)c1-2 | -71% (active) and -58.8% (inactive)
CC(C)(c1ccc(OCC2CO2)cc1)c1ccc(OCC2CO2)cc1 (configuration not stated) | 9.89% (inactive)
CCCn1c(C)c(C(=O)c2cccc3ccccc23)c2ccccc21 | 93.6% (inactive)
C[C@]12CC[C@H](O)C[C@H]1CC[C@@H]1[C@@H]2CC[C@]2(C)[C@@H](c3ccc(=O)oc3)C[C@H]3OC132 (some centres not stated) | -78.4% (active)
CCC1C(C)=NN=C(c2ccc(OC)c(OC)c2)c2cc(OC)c(OC)cc21 (configuration not stated) | 6.78% (inactive)
C[C@@]1(CO)[C@H](O)CC[C@@]2(C)[C@H]1CC[C@H]1C[C@@H]3C[C@@]12CC[C@]3(O)CO | -87.7% (active)
COC(=O)C[C@@](O)(CCC(C)(C)O)C(=O)O[C@@H]1C(OC)=C[C@]23CCCN2CCc2cc4c(cc2[C@@H]13)OCO4 | -83.3% (active)
CCCCC(CC)COC(=O)c1ccccc1C(=O)OCC(CC)CCCC (configuration not stated) | 9.98% (inactive)
O=C1/C(=C/c2ccccc2)C[C@@]2(O)C3Cc4ccc(O)c5c4[C@@]2(CCN3CC2CC2)[C@H]1O5 | 1.86% (inactive)
O=C(CS(=O)C(c1ccccc1)c1ccccc1)NO (configuration not stated) | 2.69% (inactive)
CCc1cccc(CC)c1NC1=NCCN1 | 5.66% (inactive)
O=c1[nH]c2ccc(Cl)cc2c(N[C@@H]2CN3CCC2CC3)c1-c1nc2ccccc2[nH]1 | -83.1% (active)
O=C1NCN(c2ccccc2)C12CCN(CC1COc3ccccc3O1)CC2 (configuration not stated) | -3.91% (inactive) and 4.3% (inactive)
C[CH2][Hg][S]c1ccccc1C(=O)O | -88.9% (active) and -92.1% (active)
CCCCCCC(=O)O[C@H]1CC[C@H]2[C@@H]3CCC4=CC(=O)CC[C@]4(C)[C@H]3CC[C@]12C | -77% (active)
O=C1CC[C@@]2(O)[C@H]3Cc4ccc(O)c5c4C2(CCN3CC2CC2)[C@H]1O5 | -9.85% (inactive)
C#CCN1C(C)=C(C(=O)CCO)C(c2cccc(-n3oo3)c2)C(C(=O)OC)=C1C (configuration not stated) | 11.7% (inactive)
Cc1[nH]c2ccc(Cl)cc2c1C1=CCNCC1 | 8.93% (inactive) and 11.2% (inactive)
CN1C(=O)CN=C(c2ccccc2)c2cc(Cl)ccc21 | -6.2% (inactive)
CCN1CCN(C(=O)Cc2ccc(Nc3ncc(F)c(Nc4ccc(C(=O)Nc5ccccc5Cl)cc4)n3)cc2)CC1 | -83.3% (active)
CS(=O)(=O)Nc1ccc(Cc2noc(-c3ccc4[nH]cc(CCN)c4c3)n2)cc1 | 0.294% (inactive)
NC1=NC(=O)N2CC12 (configuration not stated) | 6.84% (inactive)

Structure (SMILES) | activity change, negative = inhibition
C1CN2CCC1CC2 | 14.5% (inactive)
C=C(C)[C@@H]1[C@H]2OC(=O)[C@H]1[C@]1(O)C[C@H]3O[C@]34C(=O)O[C@H]2[C@]14C | 2.63% (inactive)
CC(C)[C@]12O[C@H]1[C@@H]1O[C@]13[C@]1(O[C@H]1C[C@H]1C4=C(CC[C@@]13C)C(=O)OC4)[C@@H]2O | -86.5% (active)
CC12CCC3C(CCC4C(=O)C(=O)CCC43C)C1CCC2=O (configuration not stated) | 21.2% (inactive)
O=C(O)c1ccccn1.O=C(O)c1ccccn1.O=C(O)c1ccccn1.[Cr] | 10.5% (inactive)
C[C@]12CC[C@H]3[C@@H](CC[C@]4(O)C[C@@H](O)CC[C@]34C=O)[C@@]1(O)CC[C@@H]2C1=CC(=O)OC1 | -91% (active)
C[C@H]1OC(O[C@H]2[C@@H](O)CC(O[C@H]3[C@@H](O)C[C@H](O[C@H]4CC[C@]5(C)C6CC[C@]7(C)[C@@H](C8=CC(=O)OC8)[C@@H](O)C[C@]7(O)[C@@H]6CC[C@@H]5C4)O[C@@H]3C)O[C@@H]2C)C[C@H](O)C1O (some centres not stated) | -71.3% (active)
CCCN1CCO[C@H]2c3cc(O)ccc3OC[C@@H]21 | -9.29% (inactive)
COC(=O)CN1CN(c2ccccc2)C2(CCN(Cc3cccc4ccccc34)CC2)C1=O | -6.13% (inactive)
CC1(C)C(=O)[C@@H]2O[C@@H]2[C@@]2(C)C1C[C@@H](O)[C@]1(C)C2CC[C@@]2(C)[C@H](c3ccoc3)OC(=O)C3OC321 (some centres not stated) | 20.5% (inactive)
C[C@]12CC[C@H]3[C@@H](CCC4=CC(=O)CC[C@@H]43)[C@@H]1CC[C@@H]2O | -79.7% (active)
COC[C@@H](NC(C)=O)C(=O)NCc1ccccc1 | -51% (inactive)
N#CC(C#N)=Cc1ccc(O)c(O)c1 | 10.7% (inactive) and 7.11% (inactive)
Cc1ccc(C[N+](C)(C)C)o1 | 0.893% (inactive) and 9.89% (inactive)
CC(C)=CCC[C@]1(C)C=Cc2c(O)c3c(c(CC=C(C)C)c2O1)O[C@]12C(=C[C@@H]4C[C@H]1C(C)(C)O[C@@]2(CC=C(C)C(=O)O)C4=O)C3=O | -83.4% (active)
FC(F)OC(F)(F)C(F)Cl (configuration not stated) | 2.39% (inactive)
C/C=C(\C)C(=O)N[C@@H](c1ccccc1)[C@@H](O)C(=O)O[C@H]1C[C@@]2(O)[C@@H](OC(=O)c3ccccc3)[C@@H]3[C@]4(OC(C)=O)CO[C@@H]4C[C@H](O)[C@@]3(C)C(=O)[C@H](OC(C)=O)C(=C1C)C2(C)C | -82.1% (active)
CCN(CC)CCOC1CCC2(C)C(=CCC3C4CCC(=O)C4(C)CCC32)C1 (configuration not stated) | -5.47% (inactive)
CC(=O)[C@H]1CC[C@H]2[C@@H]3CC[C@H]4C[C@H](O)CC[C@]4(C)[C@H]3CC[C@]12C | 2.36% (inactive)
CCN1C[C@]2(OC(=O)c3ccccc3NC(C)=O)CC[C@@H](OC)[C@]34C1[C@@H](C[C@H]23)[C@@]1(O)C[C@H](OC)[C@H]2C[C@H]4[C@]1(O)[C@H]2OC | 10.9% (inactive)
CCC(CO)NC(=O)C1C=C2c3cccc4c3c(cn4C)CC2N(C)C1 (configuration not stated) | 0.967% (inactive)
Fc1ccc(C(OCCN2CCN(CCCc3ccccc3)CC2)c2ccc(F)cc2)cc1 | -67.4% (inactive) and 5.82% (inactive)
C=CCN1CCC23c4c5ccc(O)c4OC2/C(=N\NC(=O)c2ccccc2)CCC3(O)C1C5 (configuration not stated) | 25.6% (inactive)
c1ccc2sc(C3(N4CCCC4)CCCCC3)cc2c1 | 3.78% (inactive)
Oc1ccc2c3c1OC1[C@@H](O)CC[C@@]4(O)[C@@H](C2)N(CC2CCC2)CC[C@]314 (some centres not stated) | 3.08% (inactive)
C/C(=C/C=C/[C@@H](C)C(=O)O)[C@H]1CN[C@H](C(=O)O)[C@H]1CC(=O)O | 4.56% (inactive)

Structure (SMILES) | activity change, negative = inhibition
C[C@]12CC[C@H](O)C[C@@H]1CC[C@@H]1[C@H]2CC[C@]2(C)C(=O)CC[C@@H]12 | 6.71% (inactive)
N[C@H](CO)Cc1ccccc1 | 1.26% (inactive)
CNCC/C=C/c1cccnc1 | 9.5% (inactive)
O=C(O[C@H]1CN2CCC1CC2)N(Cc1cc(F)c(F)c(F)c1)c1cccc(F)c1 | 16.6% (inactive)
C[C@]12CC[C@@H](O)C[C@@H]1CC[C@@H]1[C@@H]2CC[C@]2(C)[C@@H](C(=O)CO)CC[C@@H]12 | 8.82% (inactive)
Cc1nccc2c1[nH]c1ccccc12 | 1.21% (inactive)
CC(C)(C)NCC(O)c1ccc(O)cc1Cl (configuration not stated) | -2.47% (inactive)
CNCC(O)c1ccc(O)cc1 (configuration not stated) | 3.63% (inactive) and 14.9% (inactive)
CC(C)(C)CC(C)(C)c1ccc(O)cc1 | 5.73% (inactive)
CC[C@@]1(O)C(=O)OCc2c1cc1n(c2=O)Cc2cc3ccccc3nc2-1 | -82.2% (active) and -91.4% (active)
CC(C)CCCC1(C)C=Cc2c(O)c3c(c(CCC(C)C)c2O1)OC12C(CC4CC1C(C)(C)OC2(CCC(C)C(=O)O)C4O)C3=O (configuration not stated) | -3.34% (inactive)
C[C@]12CC[C@H](O)C[C@H]1CC[C@@H]1[C@@H]2CC[C@]2(C)[C@@](O)(c3ccoc3)CC[C@]12O | 2.9% (inactive)
C[C@@H]1O[C@@H](O[C@@H]2C=C3CCC4C(CC[C@]5(C)[C@@H](c6ccc(=O)oc6)CC[C@]45O)[C@@]3(C)CC2)C(O)C(O)[C@H]1O (some centres not stated) | -85.7% (active)
CN1CC(CNC(=O)OCc2ccccc2)CC2c3cccc4c3c(cn4C)CC21 (configuration not stated) | 8.87% (inactive) and 8.34% (inactive)
NCCc1ccccn1 | 26.7% (inactive) and 12% (inactive)
O=C1c2ccccc2C(=O)c2ccccc21 | -6.04% (inactive)
CCOC(=O)c1ncn2c1C1CCCN1C(=O)c1cc(OC)ccc1-2 (configuration not stated) | 4.31% (inactive)
COc1ccc(/C=C/C(=O)CC(=O)/C=C/c2ccc(OC)c(OC)c2)cc1OC | 2.29% (inactive)
O=C(O)COc1ccc(Cl)cc1Cl | 5.11% (inactive)
CC(C)=CC1C(C(=O)OCc2coc(Cc3ccccc3)c2)C1(C)C (configuration not stated) | 19.4% (inactive)
CC(C)(O)C(=O)Nc1ccc([N+](=O)[O-])c(C(F)(F)F)c1 | 5.88% (inactive)
c1ccc(CC(c2ccccc2)N2CCCCC2)cc1 (configuration not stated) | 9.17% (inactive) and 15.7% (inactive)
CN1C2CCC1CC(OC(=O)c1cc(Cl)cc(Cl)c1)C2 (configuration not stated) | -1.24% (inactive) and 2.27% (inactive)
C[C@]12Cc3cn[nH]c3C[C@@H]1CC[C@@H]1[C@@H]2CC[C@@]2(C)[C@H]1CC[C@]2(C)O | -3.74% (inactive)
C[C@]12CCC3c4ccc(OC(=O)N(CCCl)CCCl)cc4CCC3C1CC[C@@H]2O (some centres not stated) | -52.4% (inactive)
